ALOX12 inhib – 12-hLO (ALOX12) enzyme inhibition | P18054 | purified 12-hLO, xylenol orange hydroperoxide absorbance | Potency, µM (highest dose often 57.1 µM), for the others: at the top dose activity change, negative = inhibition, actives largely listed as inhibitors | 150,000 compounds, 0.12% hits | AID 1452; further: potency means the concentration at half of the fitted maximal effect; nearly all actives have a fitted effect of over 55% in size
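Purified human 12hLO (150 nM final) was preincubated with compounds for 15 min at room temperature in 25 mM Hepes pH 7.0, 0.01% Triton X-100, then reacted with 40 uM arachidonic acid for 30 min. Hydroperoxide was detected with ferrous iron/xylenol orange.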
IMPase Li cell – IMPase inhibition in cells with lithium potentiation | Potency, µM (highest dose often 59.4 µM), without a hit: at the highest dose activity, negative = IMPase inhibition, usual class: inhibitors | CHO-M1 cells, IP1 TR-FRET (IP-One), carbachol + lithium | 210,000 compounds, 0.35% hits;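 further: IP1 builds up when IMPase is blocked and the TR-FRET signal falls; potency means the concentration at half of the fitted maximal effect; plate controls were basal vehicle for no effect and high inhibitor control for full effect; nearly all actives have a fitted effect of over 50% in size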
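Concentration–response in CHO-M1 cells, lithium-potentiated; 30 min at 37C. IP1 detected by competitive TR-FRET after 10 min lysis at RT. Hill-fitted AC50.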
IMPase cell inh – IMPase inhibition in cells; CHO-M1 cells, IP1 accumulation, HTRF TR-FRET ratio; P97697; inhibition (IP1 accumulation), % at 46.1 µM; 120,000 tested, under 10 active; active means well fitted curve in the direction sought with a large enough effect in the signal ratio, not every such curve was filed as active; inconclusive means small, poorly fitted or top-dose-only effect, or a change in a side signal; inactive means no such curve, though single readings can be large or run the other way; the % refers to the signal ratio;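 further: cells stimulated with carbachol in lithium chloride buffer; plate controls were DMSO basal wells for no effect and reference inhibitor wells for full effect; higher means more IMPase inhibition seen as more IP1 and lower FRET ratio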
Target sequence (P97697 whole entry, looked up): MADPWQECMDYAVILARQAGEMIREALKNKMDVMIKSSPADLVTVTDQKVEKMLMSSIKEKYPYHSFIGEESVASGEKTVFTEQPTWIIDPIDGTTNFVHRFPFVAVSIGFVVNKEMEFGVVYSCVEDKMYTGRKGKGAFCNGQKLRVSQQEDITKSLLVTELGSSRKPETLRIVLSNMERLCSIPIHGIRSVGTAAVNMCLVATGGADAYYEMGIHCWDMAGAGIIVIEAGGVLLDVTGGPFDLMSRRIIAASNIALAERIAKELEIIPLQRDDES
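Measured: the HTRF emission ratio (665/620 nm) plus the 620 nm donor channel, each fitted to the Hill equation to give AC50. Cells were CHO-M1 given compounds up to 46 uM and a 30 min carbachol stimulation at 37C.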
PNC assembly inh – blocks assembly of the perinucleolar compartment; PC3M PTB-GFP, PNC prevalence imaging, 16 h; active compounds read low; activity change (PNC), negative = inhibition, % at 10 µM; 140,000 compounds, 3.1% hits; AID 2417;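 active means readout at or below -70, meaning at least 70% loss of cells showing the perinucleolar compartment, a nuclear body marking cancer cells; inconclusive means readout between -30 and a set limit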;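 further: plate controls were DMSO wells for no effect and camptothecin positive control wells for full effect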
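Compounds are pinned in duplicate onto adhered PC3M cells stably expressing GFP-tagged PTB and incubated 16 h at 37 C. Cells are then fixed, nuclei stained with Hoechst, and PNC-positive cells counted.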
15-hLO-2 inh – blocks human 15-lipoxygenase 2 activity; O15296; 110,000 compounds, 0.56% hits; Potency, µM (titrated, usually from 57.1 µM), inactives show at the highest dose activity change, negative = inhibition, actives largely listed as inhibitors; AID 881; purified 15hLO-2, xylenol orange hydroperoxide absorbance; further: potency means the concentration at half of the fitted maximal effect; nearly all actives have a fitted effect of over 60% in size
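Screening format was qHTS against 50 nM purified 15hLO-2 in Hepes pH 7.5 with detergent. Activity follows hydroperoxide formation from 45 uM arachidonic acid, measured as 573:405 nm absorbance ratio of the ferric-xylenol orange complex.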
Active calls of the source: *; u = inconclusive; x = no result shown; [ ] = another dose, or the depositor's remark. Only a selection was taken, and hits are over-represented in it overall. Unless noted, the call rests on the fitted dose curve; in most records, active means well fitted curve in the direction sought with a large enough effect; inconclusive means small, poorly fitted or top-dose-only effect, or another doubt; inactive means no such curve, though single readings can be large; an effect the other way counts as inactive or inconclusive. Unless noted, on the % scale 0 is the no-effect control and ±100 the full control effect.

SMILES	ALOX12 inhib	IMPase Li cell	IMPase cell inh	PNC assembly inh	15-hLO-2 inh
COC(=O)c1cc(-c2ccc3ccccc3c2)[nH]c(=O)c1C#N	9.0%[11.4 µM]	1.4%	x	x	7.1%[11.4 µM]
CN(C)c1ncc2nc(-c3ccc(Cl)cc3)c(=O)n(Cc3ccc(F)cc3)c2n1	x	3.1%	x	x	-1.6%
Cc1cc(N2CCCCC2)n2nc(C)c(-c3ccccc3)c2n1	4.0%	x	10.2	-81.8*	18.2%
CCOc1ccc(Cn2nnc(C(=O)NCc3ccc(OC)cc3)c2N)cc1	1.9%	11.2µM*	u	-26.2	x
CC1(C)SC2C(NC(=O)Cc3ccccc3)C(=O)N2C1C(=O)O (stereo not given)	-5.0%	4.8%	x	x	-7.8%
Cc1ccc(C2CC(=O)Oc3ccc(C(C)(C)C)cc32)cc1 (stereo not given)	-7.2%[0.00818 µM]	30.6%	x	x	-6.2%[0.0915 µM]
Cc1nn(Cc2ccccc2Cl)c(C)c1C(=O)Nc1nnc(C2CC2)s1	1.5%	22.3%[38.3 µM]	2.2	-96.7*	14.4%
CC(C)(C)OC(=O)N1CCC[C@H]1C(O)(c1ccccc1)c1ccccc1	x	12.1%	x	x	x
CCn1ncc(C(=O)Nc2cc(C)on2)c1C	5.9%	4.4%[38.3 µM]	0.3	48.7	-7.7%
O=c1[nH]c2cc3c(cc2cc1C(c1nnnn1Cc1ccccc1)N1CCCc2ccccc21)OCO3 (stereo not given)	0.2%	-12.3%	-3.7	-118.9*	x
CCN(CC)CCNC(=O)c1c(O)c2cc(OC)c(OC)cc2[nH]c1=O	6.5%	1.7%	-1.6	-118.9*	x
O=C(Cc1sc(-c2ccccc2)nc1-c1ccccc1)Nc1ccccc1	-2.5%	33.6%[38.3 µM]	8.9	u	-0.8%
CC(=O)c1ccc(NC(=O)c2cc(-c3ccc(C)s3)nc3ccccc23)cc1	x	x	3.8	x	x
C=CCOC(=O)N[C@@H](CC(C)C)/C(C(=O)OC)=C(\C)NCc1ccccc1	x	26.0%	x	x	x
CCOc1ccc(CN(C(=O)c2cc3ccccc3oc2=O)C2CC2)cc1	-4.9%	11.8%	9.1	-100.0*	x
CN(C)C(=O)c1ccc(-c2nc(NC3CCNCC3)c3ccccc3n2)cc1	x	-7.2%	x	x	3.4%
COc1ccc(C2C(C(=O)N3CCN(C)CC3)c3cc(OC)c(OC)cc3C(=O)N2C)cc1 (stereo not given)	x	-2.0%	x	x	x
Cc1nc2cc(NC(=O)N3CCCCC3)ccc2n1C	0.0%	8.1%	-0.3	-118.9*	x
COc1cccc(-c2cc3nc(-c4ccccc4)cc(N4CCC5(CC4)OCCO5)n3n2)c1	-5.0%	11.2µM*	-4.8	-27.0	21.2%
COc1ccc(/C=C/C(=O)NC2=NCCS2)cc1OC	x	6.6%	x	x	x
Cc1c(Cc2ccccc2)sc(/N=C/c2ccc3ccccc3c2)c1C(N)=O	-0.2%	-3.1%	1.9	-103.3*	x
NC(N)=Nc1nc(CSCC/C(N)=N\S(N)(=O)=O)cs1	-0.4%	4.7%	x	x	12.8%
Cc1ccc(NC(=O)CNC(=O)c2cccs2)cc1S(=O)(=O)Nc1ccc(Cl)cc1	-12.5%	1.3%	x	-112.8*	x
O=C(c1csnn1)N1CCC2(CC1)CN(c1ccccn1)C2	5.3%	5.8%	x	x	3.4%
CC(=O)Nc1ccc2c(c1)nc(CCN1CCC(C)CC1)n2C	-0.7%	22.7%[38.3 µM]	9.6	-101.3*	11.9%
SMILES	ALOX12 inhib	IMPase Li cell	IMPase cell inh	PNC assembly inh	15-hLO-2 inh
CS(=O)(=O)N1CCC2(CC1)CN(Cc1ccc(C#N)cc1)C2	2.5%	18.9%	x	x	4.1%
COc1ccc(/C=N/NC(=O)C(=O)/C=C2\NC3(CCCC3)Cc3ccccc32)cc1	-3.0%	12.4%	-2.8	-20.8	x
Nc1c(C(=O)C2CC2)sc2nc(-c3ccccc3)cc(C(F)(F)F)c12	-3.6%	12.6µM*	-24.0	39.1	x
CCn1ncc(Cl)c1C(=O)Nc1ccncc1	0.4%	-1.9%[38.3 µM]	3.0	-114.2*	2.3%
CC(=O)Nc1ccc(N2CCN(C(C)=O)CC2)cc1	-7.2%	4.8%[38.3 µM]	-3.9	25.8	-6.7%
CC(C)C(c1nnnn1Cc1ccc2c(c1)OCO2)N1CCN(C)CC1 (stereo not given)	-0.7%	3.7%	-2.9	-100.0*	x
O=C(c1cn(-c2ccccc2)nc1-c1cccs1)N1CCN(c2ccc(F)cc2)CC1	-18.8%	x	3.2	-109.5*	19.3%
COc1ccc(S(=O)(=O)NCc2csc(C)n2)cc1	-1.8%	1.3%[38.3 µM]	1.5	-26.0	0.5%
C/C(=C\C[Si](C)(C)C)CC[C@H](O)C1=CCCCC1=O	x	-4.6%	x	x	x
COc1ccc(-n2c(SCC(=O)NCc3ccco3)nc3c([nH]c4ccccc43)c2=O)cc1	4.2%	19.4%[38.3 µM]	5.0	-108.4*	-8.4%
COc1cc(/C=C/C(=O)N2CCCCC2=O)cc(OC)c1OC	1.6%	13.2%	2.8	x	-8.1%
COC(=O)C1=C(C)Nc2ccc(C)cc2S1	-20.2%	17.0%[38.3 µM]	11.1	-1.8	6.31µM*
Cc1cccc(N2CCN(Cc3nnc(-c4cccc(Br)c4)o3)CC2)c1C	x	x	0.9	x	x
COc1ccc(OC)c(NC(=O)C2CCN(Cc3cnn(-c4ccccc4)c3-n3cccc3)CC2)c1	-1.0%	-6.1%[38.3 µM]	5.2	-87.8*	35.2%
COc1ccc(-n2c(=O)c(-c3ccc(Cl)cc3)nc3cnc(N(C)C)nc32)cc1	x	2.82µM*	x	x	2.7%
CCOC(=O)N1CCN(C(=O)c2cccc(NS(=O)(=O)c3ccc(F)c(F)c3)c2)CC1	1.3%	-1.1%	x	-88.6*	x
C=CCNc1nnc(Cl)c2ccccc12	0.9%	-16.1%	-27.8	u	4.9%
O=C1O/C(=C\Br)CC[C@@H]1c1cccc2ccccc12	-3.2%	x	7.2	x	u
COc1ccc2c(c1)c1nnc(SC)nc1n2C	-15.3%	0.1%[38.3 µM]	2.8	-88.4*	-4.8%
CCN(CC)S(=O)(=O)c1cc(NC(=O)CSc2nc3c(cc2C#N)C(=O)CC(C)(C)C3)ccc1C	-3.0%	-16.3%	x	-96.0*	x
CC(C)N(CCC(=O)c1ccc2ccccc2c1)Cc1ccccc1	u	13.1%	5.6	x	12.6µM*
CC1CCN(C(=O)CSc2nc3ccccc3c(=O)n2Cc2ccc3c(c2)OCO3)CC1	-9.5%	5.8%[38.3 µM]	10.2	-18.1	-11.7%
CC1(C)CC(=O)C(Sc2ccccc2[N+](=O)[O-])=C(O)C1	-5.5%	-5.9%	x	-83.2*	x
O=C(c1ccncc1)N1CCC[C@@]2(CCN(Cc3ccccc3)C2)C1	-2.4%	-8.5%	x	x	0.2%
CC(C)N1C(=O)CC(Nc2ccc(N3CCOCC3)cc2)C1=O (stereo not given)	u	34.3%[38.3 µM]	5.0	15.8	25.1µM*
CC(=O)NC(=S)Nc1ccc(-c2nc3ccc(C)cc3s2)cc1	-1.3%	14.1µM*	-9.1	14.3	-20.2%
COc1ccc(NC(=O)N2CCCC3(CCN(S(C)(=O)=O)CC3)C2)cc1	-1.5%	-0.5%	x	x	-2.2%
COc1ccc(NC(=O)/C=N/O)cc1	x	3.0%	x	x	x
Cc1cccc(NC(=S)N/N=C/c2c[nH]c3ccccc23)c1	u	-3.9%	x	-82.3*	x
Oc1ccccc1-c1nc(NCC2CCCO2)c2ccccc2n1 (stereo not given)	-6.7%	24.2%[38.3 µM]	6.2	16.4	19.3%

Source: PubChem (National Center for Advancing Translational Sciences (NCATS))
